Measurements as given in PubChem BioAssay (NCI).
This is part of a sample that, as a whole, favours compounds with a hit. Of some 83,000 tested, about 20% had one in any assay.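 48-hour exposure, single concentration, 96-well plates; percent growth endpoint where 0 means no net growth. Active: below 10.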 Activity calls are given as the source filed them.

system: HL-60(TB) leukemia; assay: NCI-60 one-dose screen, 48 h (100 = growth as untreated, 0 = no growth, -100 = all killed); conditions: 10 µM unless noted

Row | Structure (SMILES) | growth
1 | CC1(C)CC2=C3C=C[C@@H]4[C@@]5(C)CC[C@H](O)C(C)(C)[C@@H]5CC[C@@]4(C)[C@]3(C)CC[C@@]2(C(=O)O)CC1=O | 39% (inactive)
2 | COc1cc(OC)c(/C=C/S(=O)(=O)Cc2cnc(OC)c(N)c2)c(OC)c1 | -39.5% (active)
3 | COc1ccc(/C=C/C(=O)c2ccc(NC(=O)CSc3nc4c([nH]3)c(=O)n(C)c(=O)n4C)cc2)cc1OC | 99.5% (inactive)
4 | N/C(=N\N=C\c1ccc2c(c1)OCO2)N/N=C\c1ccc2c(c1)OCO2 | 80% (inactive)
5 | COc1cc(C2CC(=O)Nc3c2c(C)nn3-c2nc3ccccc3[nH]2)cc2c1OCC(=O)N2 (stereo not given) | 77.4% (inactive)
6 | O=C([C@H]1C[C@H]1c1ccc(S(F)(F)(F)(F)F)cc1)N1CCN(c2cc(Cl)ccc2C(F)(F)F)CC1 | 83.5% (inactive)
7 | O=c1c(CNc2ccc(S(=O)(=O)Nc3ncccn3)cc2)coc2ccccc12 | 93.2% (inactive)
8 | C=CCOc1ccc(/C(O)=C2\C(=O)C(=O)N(c3nccs3)C2c2ccccc2F)cc1 (stereo not given) | 81.1% (inactive)
9 | COc1cccc(Nc2nccc(Nc3ccc4[nH]ncc4c3)n2)c1 | -62.3% (active)
10 | CC(=O)n1cc(/C=C2\N=C(c3ccc(Cl)cc3)N(c3ccc(S(=O)(=O)Nc4nccs4)cc3)C2=O)c2ccccc21 | 73.3% (inactive)
11 | O=C(CN1N=C(c2ccc(F)cc2)CCC1=O)Nc1nccs1 | 95.3% (inactive)
12 | O=C(Nc1cccc(F)c1)Nc1cccc(Cl)c1 | -10.6% (active)
13 | CC(C)Cc1nc(Nc2ccccc2)[nH]c(=O)c1C#N | 57.7% (inactive)
14 | CC(C)(N)COS(=O)(=O)O | 94.4% (inactive)
15 | COc1ccc(/C=C2\NC(=S)NC2=O)cc1 | 91.6% (inactive)
16 | CCOc1ccccc1C(=O)OCC(=O)Nc1cccc(S(=O)(=O)N(C)C)c1 | 86.2% (inactive)
17 | CCCO/N=C/c1ccccn1 | 94.8% (inactive)
18 | COc1ncc(-c2ccc3nccc(C#CCCCCC(=O)NO)c3c2)cc1NS(=O)(=O)c1ccc(F)cc1F | -33.3% (active)
19 | O=C(Cn1nnc([N+](=O)[O-])n1)c1ccccc1 | 38% (inactive)
20 | O=C1/C(=C/c2ccc(Cl)cc2)CN(C(=O)C(Cl)Cl)C/C1=C\c1ccc(Cl)cc1 | -19.3% (active)
21 | COc1ccc(-c2ccc(-c3ccc(C(=N)N)nc3)s2)cc1Cl | -48.7% (active)
22 | COc1cccc(C(=O)O)c1OC | 106% (inactive)
23 | COc1ccc(OC)c(/C=C/c2nnc(Nc3ccc(Cl)cc3)o2)c1 | 80.6% (inactive)
24 | COc1ccc(NC(=O)c2sc3nc4c(cc3c2N)CCCC4)cc1 | -14.6% (active)
25 | CCN(CC)CCN1C(=O)c2c(c(C)c3c(oc4cc(OC)ccc43)c2C)C1=O | 85.8% (inactive)
